Compounds with a hit are over-represented: about 4.2% of the library has one in this group of screens.
TIM10 inh = TIM10 yeast growth inhibition; S. cerevisiae TIM10 strain growth, BacTiter-Glo luminescence, 24 h; inhibition, % at 10 µM; 330,000 compounds, 1.4% hits; AID 463195;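 active = inhibition of 40% or more at the single tested concentration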;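 also: wild-type TIM10 isogenic control strain grown at permissive 25 °C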
V-ATPase pHluor = alters yeast V-ATPase proton transport | AID 504577 | 350,000 compounds, 0.37% hits | response, % at 10 µM | S. cerevisiae, pHLuorin cytosolic pH fluorescence; in the data active = response mostly above about 7.3%, no sharp cut-off; inactive = mostly below about 5.4%; also: actives read high
NALP1 yeast inh = NALP1 inhibition. 280,000 compounds, 0.61% hits. inhibition, % at 10 µM. S. cerevisiae NALP1/ASC/caspase-1 growth, X-gal OD620, 72 h; in the data active = inhibition mostly above about 24%, no sharp cut-off; inactive = mostly below about 32%
tim10-1 inh = inhibits growth of tim10-1 mutant yeast; S. cerevisiae tim10-1 ts strain growth, BacTiter-Glo, 24 h; inhibition, % at 20 µM; 330,000 compounds, 2.2% hits;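 active = inhibition of at least 40%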;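 also: mutant grown at 25 °C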
NALP3 yeast inh = NALP3 inhibition in yeast; Yeast reconstituted NLRP3/ASC/caspase-1, beta-gal luminescence, 24 h; inhibition, % at 10 µM; 330,000 compounds, 0.39% hits;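 active = inhibition of 50% or more; inactive = inhibition below 50%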
tim23-1 inh = tim23-1 yeast growth inhibition. AID 463212. inhibition, % at 20 µM. 330,000 compounds, 1.3% hits. S. cerevisiae tim23-1 growth, BacTiter-Glo luminescence, 24 h;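 active = growth inhibition of the mutant yeast at or above 50%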;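 also: temperature-sensitive mutant grown at 25 °C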
tim10 confirm = confirmation of TIM10 yeast growth inhibitors. shares compounds with TIM10 inh. S. cerevisiae tim10 strain growth, BacTiter-Glo luminescence, 24 h. inhibition, % at 10 µM. 4,600 compounds, 63% hits;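 active = inhibition of yeast growth at or above a set limit in either of two replicates at 10 µM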; also: this counterscreen used the strain with wild-type TIM10
tim23-1 conf = confirmation of tim23-1 mutant yeast growth inhibitors. shares compounds with tim23-1 inh. S. cerevisiae tim23-1 growth, BacTiter-Glo luminescence, 24 h. inhibition, % at 20 µM. 4,400 compounds, 83% hits. AID 463218;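 active = inhibition above about 39% in either of two replicate wells at 20 µM, limit read from the data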;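 also: temperature-sensitive tim23-1 mutant grown at 25 °C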
Each line names hits and unclear results; the compound was inactive in the other large screens (follow-up assays come after a bar, where shown).

COc1cccc(NC(=S)Nc2cc(C)cc(C)n2)c1	none
COCCCNS(=O)(=O)c1ccc(OC)c(Cl)c1Cl	none
C=CCC1(C#N)C(SC)=NC2=C(C(=O)CC(C)(C)C2)C1c1ccc(Br)cc1 (configuration not stated)	TIM10 inh 44.2, tim23-1 inh 55.0 | tim10 confirm 32.0 | tim23-1 conf 43.4
CSc1ccccc1NC(=O)COc1ccc(Cl)cc1Cl	none
Nc1ccc(-c2nc3c(ccc4ccccc43)[nH]2)cc1	TIM10 inh 65.8, tim23-1 inh 57.6 | tim10 confirm 66.1 | tim23-1 conf 52.2
CCOc1cc(Br)c(Br)c(C=Nc2ccc(NC(C)=O)cc2)c1O	TIM10 inh 71, tim23-1 inh 76 | tim10 confirm 90 | tim23-1 conf inactive
S=C(NNc1ccnc2cc(Cl)ccc12)Nc1ccc(Cl)cc1Cl	none (no result: NALP1 yeast inh)
Cc1noc(C)c1CN(C(=S)NC1CC2CCC1C2)c1ccccc1 (configuration not stated)	none
Cn1c(C(=O)Nc2ccc3c(c2)OCCO3)cc2sccc21	TIM10 inh 55.7, tim23-1 inh 56.2 | tim10 confirm inactive | tim23-1 conf 43.5
Cc1nnc(SCC2=C(C(=O)O)N3C(=O)C(NC(=O)c4cc(F)c(F)cc4Cl)C3SC2)s1 (configuration not stated)	none
CC1CCCN(Cc2c(O)ccc3c(=O)c(-c4nc5ccccc5s4)c(N)oc23)C1 (configuration not stated)	TIM10 inh 52.0, tim23-1 inh 55.7 | tim10 confirm 51.4 | tim23-1 conf 58.2
O=C(c1ccccc1F)N1CCN(C2CCC(c3ccccc3)CC2)CC1 (configuration not stated)	none
Cc1cc(C)nc(NC(=S)NC(=O)c2ccccc2)n1	none
CC(=O)Nc1ccc(NS(=O)(=O)c2cc(-c3cnc(C4CC4)o3)ccc2C)cc1	none
CCOC(=O)N1CCC2(CC1)C(C#N)=C(N)Oc1c2c(C)nn1-c1cccc(Cl)c1	TIM10 inh 44, tim23-1 inh 58 | tim10 confirm inactive | tim23-1 conf 58
O=C(Nc1ccc(Oc2cccc3ccccc23)cc1)c1ccco1	TIM10 inh 40.0, tim23-1 inh 58.4 | tim10 confirm inactive | tim23-1 conf 76.8
Cc1nc2nc(C)c(CCC(=O)NC3CCCCC3)c(C)n2n1	none
N/C(Cc1cccc2ccccc12)=N\OC(=O)c1cccs1	TIM10 inh 61, tim23-1 inh 63 | tim10 confirm 78 | tim23-1 conf 72
Cc1cc(C)n(-c2ccc(Cl)c(C(=O)Nc3ccc(OC(F)(F)F)cc3)n2)n1	none
COc1ccc(C(=O)NC(=S)N(C)C2CCCCC2)cc1Br	TIM10 inh 42.2, tim23-1 inh 54.6 | tim10 confirm inactive | tim23-1 conf 48.5
O=C(Nc1ccc(F)cc1)c1cc2ccccc2o1	none
Clc1cccc(Nc2ncnc3ccc(Br)cc23)c1	TIM10 inh 48, tim23-1 inh 54 | tim10 confirm 44 | tim23-1 conf 50
COc1cccc2cc(C(=O)NCCc3ccccc3)oc12	TIM10 inh 50, tim23-1 inh 62 | tim10 confirm 37 | tim23-1 conf 77
COc1ccc(-n2ncc3c2CC(C)(C)CC3NC(=O)CCn2cncn2)cc1 (configuration not stated)	none
O=S(=O)(c1ccc(F)c(F)c1)N1CCN(c2ccccn2)CC1	none
O=C1/C(=C/c2ccncc2)SC(=S)N1C1CCCCC1	TIM10 inh 50, tim23-1 inh 51 | tim10 confirm inactive | tim23-1 conf 39
CCOCC(=O)Nc1cc(C(=O)Nc2ccccc2)ccc1Cl	TIM10 inh 53.7, tim23-1 inh 60.3 | tim10 confirm 45.0 | tim23-1 conf 67.4
O=C(Nc1ccc(Nc2ccccc2)cc1)c1ccc(Cl)cc1Cl	none (no result: NALP1 yeast inh)
CCC(C)c1ccccc1NC(=S)NC(=O)c1ccco1 (configuration not stated)	TIM10 inh 41, tim23-1 inh 54 | tim10 confirm inactive | tim23-1 conf inactive
CC(CN1CCOCC1)OC(=O)c1ccc2c(c1)OCCO2 (configuration not stated)	TIM10 inh 41.4, tim23-1 inh 72.1 | tim10 confirm inactive | tim23-1 conf 47.2
Cc1cccc(/C(N)=N/OC(=O)c2ccc(F)cc2)c1	TIM10 inh 73, tim23-1 inh 70 | tim10 confirm 80 | tim23-1 conf 45
O=C(CCNc1ccccc1)c1cccc([N+](=O)[O-])c1	none
Cc1nc(SCCO)c2oc3ccccc3c2n1	none
CCc1ccc(NC(=O)N2CCN(c3ccc(F)cc3)CC2)cc1	none (no result: TIM10 inh, tim10-1 inh, NALP3 yeast inh, tim23-1 inh)
CN1CCN(C(=O)c2ccccc2Nc2ccc(SC(F)F)cc2)CC1	none
O=C(COc1cccc(NC(=O)c2ccco2)c1)c1ccccc1	TIM10 inh 48.2, tim23-1 inh 54.4 | tim10 confirm inactive | tim23-1 conf 66.1
CCSc1nc2sc3c(c2c(=O)n1C1CCCCC1)CCN(C)C3	none (no result: TIM10 inh, tim10-1 inh, NALP3 yeast inh, tim23-1 inh)
O=C(/C=C/c1cccc([N+](=O)[O-])c1)NC1CC2CCC1C2 (configuration not stated)	none
CCCCn1c(N)c(N(CCOC)C(=O)CSc2nnc(-c3ccc(C(C)(C)C)cc3)n2N)c(=O)[nH]c1=O	none (no result: NALP1 yeast inh)
CN1CCC(=NNC(=O)CSc2ccc(Cl)cc2)CC1	none
Cn1ncc2c(Nc3ccc(Cl)c(Cl)c3)ncnc21	none
O=C(Nc1cccc(Cl)c1)N1CCCC1	TIM10 inh 47, tim23-1 inh 51 | tim10 confirm inactive | tim23-1 conf 73
Cc1cc(C)c(OCC(=O)Nc2cccc(NC(=O)c3ccco3)c2)c(Br)c1	TIM10 inh 45.2, tim23-1 inh 55.4 | tim10 confirm inactive | tim23-1 conf 43.5
CCOC(=O)c1sc2ccccc2c1OC(=O)c1ccccc1OC	TIM10 inh 48.5, tim23-1 inh 53.8 | tim10 confirm 44.4 | tim23-1 conf 50.2
CCC1SC(=NC(=O)c2ccc(Cl)c(Cl)c2)NC1=O (configuration not stated)	none
CCOC(=O)c1sc(NC(=O)c2sccc2C)cc1C	TIM10 inh 74, tim23-1 inh 50 | tim10 confirm 62 | tim23-1 conf 71
O=C(c1ccco1)N1CCN(c2nnc(-c3ccccc3)c3ccccc23)CC1	tim23-1 inh 51.0 | tim10 confirm inactive | tim23-1 conf inactive
COc1ccc(C(=O)Nc2ccc3ccccc3c2)c(OC)c1	TIM10 inh 57.4, tim23-1 inh 60.5 | tim10 confirm 62.0 | tim23-1 conf 80.0
CCCCN=Cc1sc2ccc(OCC)cc2c1O	TIM10 inh 43, tim23-1 inh 58 | tim10 confirm 27 | tim23-1 conf 54
Cc1cccc(NC(=O)Cn2nc([N+](=O)[O-])c(Br)c2C)n1	none
COc1ccccc1N1CCN(c2cc(N3CCCC3)nc(C)n2)CC1	none

Compound activity from PubChem.
